# Results: the supplement of paper PMC6555819
# What was measured:
# Test in all cases: PBM binding z-score (relative to random genomic background probes); higher = stronger binding; sequences stand for … in GC…GCGATTGACAGCGTAGAATGAAGG
# [1] = test system: PPARg:RXRa DBDmut IVT, anti-RXR (DBD mutation: RXRa K156A/R161A, NR concentration 270 nM, RXRa partner concentration 90 nM)
# Outline: (§1)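 Antibodies against each partner of ligand-free nuclear receptor dimers (one per run) detected binding on custom Agilent 4×180K protein-binding microarrays after 1 h incubation. The double-stranded probes had 34-nt variable regions carrying direct-repeat seeds, single-nucleotide variants, half-site ablations and random human genomic background sequences. Binding z-scores, from regression-normalized fluorescence, use the random background probes as reference.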
# [2] = test system: PPARg:RXRa IVT, anti-PPARg (NR concentration 270 nM, RXRa partner concentration 90 nM)
# Outline: as §1
# [3] = test system: PPARg DBDmut:RXRa IVT, anti-PPARg (DBD mutation: PPARg1 K132A/R137A, NR concentration 270 nM, RXRa partner concentration 90 nM)
# Outline: as §1
# [4] = test system: PPARg DBDmut IVT, anti-PPARg (DBD mutation: PPARg1 K132A/R137A, NR concentration 270 nM)
# Outline: as §1
# [5] = test system: PPARg homodimer (NR concentration 180 nM)
# Outline: as §1
# [6] = test system: PXR:RXRa (NR concentration 270 nM, RXRa partner concentration 90 nM)
# Outline: as §1
# [7] = test system: PXR homodimer (NR concentration 270 nM)
# Outline: as §1
# [8] = test system: RARa:RXR (NR concentration 270 nM, RXRa partner concentration 90 nM)
# Outline: as §1
# [9] = test system: RARa homodimer (NR concentration 270 nM)
# Outline: as §1
# [10] = test system: RARb:RXRa (NR concentration 270 nM, RXRa partner concentration 90 nM)
# Outline: as §1
# [11] = test system: RARb homodimer (NR concentration 270 nM)
# Outline: as §1
# [12] = test system: RARg:RXRa (NR concentration 270 nM, RXRa partner concentration 90 nM)
# Outline: as §1
# [13] = test system: RARg homodimer (NR concentration 270 nM)
# Outline: as §1
# [14] = test system: RXRa DBDmut IVT, anti-RXR (DBD mutation: RXRa K156A/R161A, NR concentration 90 nM)
# Outline: as §1
# [15] = test system: RXRa homodimer (NR concentration 180 nM)
# Outline: as §1
# [16] = test system: THRa:RXRa (NR concentration 90 nM, RXRa partner concentration 90 nM)
# Outline: as §1
# [17] = test system: THRa homodimer (NR concentration 90 nM)
# Outline: as §1
# [18] = test system: VDR homodimer (NR concentration 270 nM)
# Outline: as §1
Sequence,PBM binding z-score [1],PBM binding z-score [2],PBM binding z-score [3],PBM binding z-score [4],PBM binding z-score [5],PBM binding z-score [6],PBM binding z-score [7],PBM binding z-score [8],PBM binding z-score [9],PBM binding z-score [10],PBM binding z-score [11],PBM binding z-score [12],PBM binding z-score [13],PBM binding z-score [14],PBM binding z-score [15],PBM binding z-score [16],PBM binding z-score [17],PBM binding z-score [18]
TCTTGTAGATCGAGCAGGTTAAGAAAGCCTGAGT,1.19,-0.156,0.439,0.279,0.237,0.342,-0.0974,0.496,-0.293,-0.102,-0.141,-0.28,-0.423,0.213,0.0253,0.0849,-0.506,-0.257
GCACGGAGGACAAGGTCAGAGCTTTGTCCGTAGA,-0.0936,0.429,-1.21,-1.21,0.85,1.72,-0.197,2.03,-0.486,3.27,3.22,3.17,3.57,1.01,2.56,2.89,1.58,0.622
CCTGCTAGGTCAATGGGCAGCTAAAGCAGCTCGC,3.7,3.4,-0.844,-1.02,0.228,0.352,-0.589,1.07,-0.679,3.6,2.4,3.12,4.03,0.674,1.35,1.99,0.0215,-0.152
CCAGACAGGTGACAAGGTAACTCAGCCTCGATTA,1.41,1.61,-0.344,-0.0688,0.918,-0.151,-0.207,0.278,0.367,0.783,0.759,0.862,0.728,0.06,0.446,1.24,0.784,-0.45
CCTAGCAGGCCGGGGTCACTCAAGCATTTCGCTT,0.19,1.7,-1.3,-0.709,1.87,5.35,0.474,5.98,0.348,3.53,3.68,4.98,3.6,1.99,6.81,3.89,2.05,3.75
CGTCCAAGGTCTTAGGAGGTCAGTGAAGACAGAT,0.587,1.31,-0.3,-0.454,1.17,3.07,0.796,2.15,-0.152,2.46,3.12,2.51,2.68,0.709,2.01,4.13,1.15,1.33
ATATGTATGTTAAGGGTCATTCAGGTTGGTTCGC,3.13,4.91,2.02,1.65,2.83,4.73,2.03,4.22,1.18,3.31,3.82,3.82,2.66,2.29,4.3,3.36,1.54,3.48
TCTCGTAGGACACGAAGGTCAGAGCTTTCCAGAG,1.67,1.28,-0.564,-1.07,0.78,1.35,-0.171,1.75,-0.101,2.89,3.42,2.46,2.96,0.604,1.63,1.98,0.187,0.463
GAACCAAGGTGAATAGGTCGTTGATGAGTAGGCG,1.81,2.56,-0.234,-0.27,0.411,0.765,-0.0642,1.68,-0.0573,1.95,1.78,2.53,1.25,-0.268,2,1.77,0.124,-0.00141
ATATGTAGGTTATCGGCTCATTCAGTTTGCGCAT,6.92,6.58,2.28,1.66,1.39,0.282,0.405,0.31,1.01,0.662,0.158,0.446,0.752,0.79,0.927,0.266,0.293,0.816
CCTTACGGGTCACTCCCGGTTATAGCATCGGAGT,2.29,3.2,-0.351,0.418,2.11,3.32,0.36,3.34,1.06,3.65,2.94,4.42,4.31,1.43,4.33,3.71,0.272,1.14
TCTTGTAGATCAATAGAGGTTAAGAACGTGCGCT,1.69,1.17,0.658,1.03,0.496,1.51,0.111,1.83,0.544,0.956,1.05,0.792,0.716,0.923,1.54,2.33,-0.182,0.37
AGTCAAAGTTCACTAGGTAACGTGAGATTCAGCT,2.52,4.98,1.48,1.01,2.06,3.61,1.97,2.87,0.41,4.72,3.59,4.82,5.55,3.83,3.61,1.87,0.0345,3.17
CAGCCTATGTCAGGGCCAGTATAGGAGGAACGTT,-0.717,-0.807,-1.25,-0.192,-0.0188,-0.63,-0.46,-0.507,-0.292,0.105,0.243,0.116,0.219,-0.685,-0.248,-0.329,-0.168,-0.529
AATACAGGGTCACTCGGCCAGAGTAGGTACGAAT,3.09,5.09,2.08,1.63,2.92,3.49,0.336,4.66,0.723,4.39,3.24,5.28,5.06,3.27,5.63,3.4,0.907,2.84
ACTCGAAGGACAAAGGTCAGAGCTACGCCAGTGA,0.648,3.42,-0.0022,-0.263,2.57,3.58,0.743,4.28,0.861,4.7,4.53,5.85,4.94,0.729,4.69,3.02,0.499,0.565
